Assay [1] is described as follows: qHTS for inhibitors of adenylyl cyclases using a fission yeast platform: a pilot screen against the NCATS LOPAC library (AID 1347410). The procedure, abridged:
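Growth medium went into the plates first, then compounds were pinned (final up to 57 µM), then CHP2027 yeast were added. Plates were incubated overnight (18 h) at 30C in the dark, and GFP was measured by laser scanning cytometry.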
(In general: Quantitative high-throughput screening tests each substance at several concentrations.)

A short description of assay [2]: Validation qHTS assay for inhibitors of Activation Induced Cytidine Deaminase (AID): UDG Counterscreen signal (AID 1347427). Also: potency is read from the fitted curve at half-maximal effect. The method, boiled down:
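Counterscreen read of UDG activity (2 U/mL, 4/3x) in the FRET deamination format with AID (1 uM, 4/3x), DJC20/DJC23 substrates (250 nM, 4x), 4 h at room temperature. NaOH stop, fluorescence at 560 ex/665 em.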

Active and inactive are the calls of the source. Entries that show only a call come without a potency. Calls follow the shape of the dose curve; as a rule, active = well fitted curve in the direction sought with a large enough effect; inconclusive = small, poorly fitted or top-dose-only effect, or another doubt; inactive = no such curve, though single readings can be large; an effect the other way counts as inactive or inconclusive.

For the molecule `CC(C)(CO)Cc1cc(C(C)(C)C)c(O)c(C(C)(C)C)c1`, the outcome in assay [1] was inactive. In addition, the Potency entry in assay [2] was “inactive”.

On to `C#CCn1c(=O)c2c(ncn2C)n(C)c1=O`, for which the call in assay [1] was inactive. The Potency result in assay [2] was “inactive”.

Consider `O=C1Nc2ccc(I)cc2/C1=C/c1cc(Br)c(O)c(Br)c1`, for which, in assay [1], the molecule was classed as inactive. For the same molecule, the Potency entry in assay [2] is “inactive”.

Turning to `N=C(N)c1ccccc1`, the call in assay [1] was inactive.

As to `N#CC(=C(\N)Sc1ccccc1N)/C(C#N)=C(/N)Sc1ccccc1N`, the molecule was called inactive in assay [1]. The Potency result in assay [2] is “inactive”.

Regarding `CCCN(CCc1ccccc1)C1CCc2c(O)cccc2C1` (stereo not given), the molecule was classed as inactive in assay [1]. In assay [2], the Potency entry is “inactive”.

In the case of `Clc1nccc2c1ccc1ccccc12`, in assay [1], the outcome was inactive. The Potency entry in assay [2] was “inactive”.

Consider `CCCCCCC(=O)OC1CC(C)(C)NC(C)(C)C1`, for which the call in assay [1] was inactive. In addition, in assay [2], the Potency entry was “inactive”.

Consider `Cc1cc2c(cc1Cl)N(C(=O)Nc1ccnc3ccccc13)CC2`, for which, in assay [1], the result was inactive. For the same molecule, the Potency result in assay [2] was “inactive”.

As for `O=C(N[C@@H](Cc1ccccc1)C(=O)CCl)OCc1ccccc1`, the outcome in assay [1] was inactive. In assay [2], the Potency entry was “inactive”.

With `CCCn1c(=O)c2c(ncn2C)n(CCC)c1=O`, in assay [1], the outcome was inactive. Also, the Potency result in assay [2] is “inactive”.

With `Cn1c(=O)[nH]c2ncn(C)c2c1=O`, the call in assay [1] was inactive. In addition, in assay [2], the Potency entry is “inactive”.

On to `C[C@@]1(C2CCCC2)Cc2cc(OCC(=O)O)c(Cl)c(Cl)c2C1=O`, for which the call in assay [1] was inactive. Besides, the Potency result in assay [2] is “inactive”.

Consider `O=c1cc(-c2ccccc2F)[nH]c2cc3c(cc12)OCO3`, for which the result in assay [1] was inactive. In addition, the Potency entry in assay [2] is “inactive”.

`COc1ccc(C(=O)NCc2cccnc2)cc1C(=O)NCc1cccnc1`: in assay [1], the molecule was classed as inactive.

For the molecule `CC(=O)N[C@@H](Cc1c[nH]c2ccccc12)C(=O)OCc1cc(C(F)(F)F)cc(C(F)(F)F)c1`, in assay [1], the molecule was classed as inactive.

For `CNC(=O)c1cc2c(cn1)[nH]c1ccccc12`, the call in assay [1] was inactive. Moreover, the Potency entry in assay [2] is “inactive”.

On to `CCCCCCCCCCC(C)(C)C(=O)Nc1c(OC)cc(OC)cc1OC`, for which the outcome in assay [1] was inactive.

Take `C=C(C)C1CC=C(C(=O)O)CC1` (stereo not given): the outcome in assay [1] was inactive. For the same molecule, the Potency entry in assay [2] was “inactive”.

Regarding `CCCCOC(=O)NS(=O)(=O)c1sc(CC(C)C)cc1-c1ccc(Cn2c(CC)nc3c(C)cc(C)nc32)cc1`, in assay [1], the outcome was inactive. The Potency entry in assay [2] was “inactive”.

Take `COc1cc(/C=C(\C#N)C(=O)c2ccc(O)c(O)c2)cc(I)c1O`: the molecule was called inactive in assay [1].

As for `CCCCCCCC/C=C\CCCCCCCC(=O)NCCc1ccc(O)c(O)c1`, in assay [1], the outcome was inactive. Moreover, the Potency entry in assay [2] was “inactive”.

In the case of `O=c1cc(-c2ccccc2)[nH]c2nc(Cl)ccc12`, in assay [1], the call was inactive.

Turning to `C=CCNc1ncnc2ccc(Br)cc12`, the call in assay [1] was inactive. The Potency entry in assay [2] was “inactive”.

As to `COC(=O)C1=C(C)NC(C)=C([N+](=O)[O-])C1c1ccccc1C(F)(F)F` (stereo not given), in assay [1], the molecule was classed as inactive. For the same molecule, the Potency entry in assay [2] is “inactive”.

On to `CC[C@H](NC(=O)c1c(C)c(-c2ccccc2)nc2ccccc12)c1ccccc1`, for which the call in assay [1] was inactive. For the same molecule, the Potency result in assay [2] was “inactive”.

Consider `O=C(O)C1=CC(=C(c2ccc(O)c(C(=O)O)c2)c2ccc(O)c(C(=O)O)c2)C=CC1=O`, for which the molecule was called inactive in assay [1]. Besides, the Potency in assay [2] is 89.1 µM (active).

In the case of `CN(C)S(=O)(=O)c1ccc2c(c1)/C(=C/c1cc3c([nH]1)CCCC3)C(=O)N2`, the Potency result in assay [2] is “inactive”.

As to `NC(=Nc1ccccc1)NC(=O)c1nc(Cl)c(N)nc1N`, the call in assay [1] was inactive. The Potency result in assay [2] is “inactive”.

Turning to `CC1CCN=C(N)S1` (stereo not given), the result in assay [1] was inactive. In addition, in assay [2], the Potency entry is “inactive”.

For `C=C1C(=O)O[C@@H]2[C@H]3O[C@]3(C)CCC=C(C)CC[C@@H]12`, the result in assay [1] was inactive. For the same molecule, the Potency result in assay [2] was “inactive”.

For the molecule `C=CC1(C)CC(=O)C2(O)C(C)(O1)C(OC(C)=O)C(O)C1C(C)(C)CCC(O)C12C` (stereo not given), in assay [2], the Potency entry was “inactive”.

With `CCCCCCN(CCCCCC)C(=O)Cc1c(-c2ccc(F)cc2)[nH]c2ccccc12`, the Potency result in assay [2] was “inactive”.

For the molecule `O=C(O)C1=CCCNC1`, in assay [1], the result was inactive. In addition, in assay [2], the Potency entry was “inactive”.

`CCCCCCCCCCCCCCCCCCOC[C@H](COP(=O)([O-])OCC[N+](C)(C)C)OC`: in assay [2], the Potency entry is “inactive”.

For the molecule `CC(N)=NCCCC[C@@H](N)C(=O)O`, the molecule was called inactive in assay [1]. The Potency entry in assay [2] was “inactive”.

In the case of `Nc1nc2ccc(Cl)cc2c2nc(-c3ccco3)nn12`, the Potency result in assay [2] was “inactive”.

Regarding `O=C(c1ccc2c(c1)OCCO2)N1CCCCC1`, the molecule was classed as inactive in assay [1]. In assay [2], the Potency entry was “inactive”.

For the molecule `CCCC[C@@]1(C2CCCC2)Cc2cc(OCC(=O)O)c(Cl)c(Cl)c2C1=O`, the molecule was classed as inactive in assay [1]. In addition, the Potency result in assay [2] is “inactive”.

Consider `CC(=O)SC1CC2=CC(=O)CC[C@]2(C)C2CC[C@@]3(C)C(CC[C@@]34CCC(=O)O4)C12` (stereo not given in full), for which the Potency entry in assay [2] was “inactive”.

Turning to `O=C(O)/C=C/c1cnc[nH]1`, the Potency entry in assay [2] was “inactive”.

Take `Nc1ncnc2c1c(-c1ccc(Oc3ccccc3)cc1)cn2C1CCCC1`: the Potency entry in assay [2] was “inactive”.

The record behind these values is PubChem BioAssay (NCATS).
